Measured values reported in PMC5540273 (PLoS ONE, 2017).

Assays:
Details in all cases: concentration: 1 μM, replicates: in singlicate; n = 1
PIK4CB = tested on: T1, PIK4CB
T1 construct: gene PI4KB

PIKFYVE = tested on: PIKFYVE
PIM1 = tested on: PIM1
PIM2 = tested on: PIM2
PIM3 = tested on: PIM3
PIP5K1A = tested on: PIP5K1A
PIP5K1C = tested on: PIP5K1C
PIP5K2B = tested on: PIP5K2B
PIP5K2C = tested on: T2, PIP5K2C
T2 construct: gene PIP4K2C

PKAC-alpha = tested on: T3, PKAC-alpha
T3 construct: gene PRKACA

PKAC-beta = tested on: T4, PKAC-beta
T4 construct: gene PRKACB

PKMYT1 = tested on: PKMYT1
PKN1 = tested on: PKN1
PKN2 = tested on: PKN2
PLK1 = tested on: PLK1
PLK2 = tested on: PLK2
PLK3 = tested on: PLK3
PLK4 = tested on: PLK4
PRKCD = tested on: PRKCD
PRKCE = tested on: PRKCE
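Note: KINOMEscan kinase panel screen.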

SMILES	%Inh (PIK4CB) [%]	%Inh (PIKFYVE) [%]	%Inh (PIM1) [%]	%Inh (PIM2) [%]	%Inh (PIM3) [%]	%Inh (PIP5K1A) [%]	%Inh (PIP5K1C) [%]	%Inh (PIP5K2B) [%]	%Inh (PIP5K2C) [%]	%Inh (PKAC-alpha) [%]	%Inh (PKAC-beta) [%]	%Inh (PKMYT1) [%]	%Inh (PKN1) [%]	%Inh (PKN2) [%]	%Inh (PLK1) [%]	%Inh (PLK2) [%]	%Inh (PLK3) [%]	%Inh (PLK4) [%]	%Inh (PRKCD) [%]	%Inh (PRKCE) [%]
COC(=O)C(NC(=O)NC1CCN(c2ccnc(Nc3ccc(F)cc3)n2)C1)c1ccccc1 (stereo not drawn) [GSK1379712]	16	28	0	0	0	9	41	17	29	0	0	0	18	0	13	3	4	1	0	18
COc1cc2ncnc(Nc3cccc(Br)c3)c2cc1OC.Cl [GI230329]	0	32	21	0	14	0	79	14	52	0	0	0	0	0	2	0	0	0	3	11
COC(=O)c1cccc(NC(=O)NC2CCN(c3ccnc(Nc4ccc(OC)cc4)n3)C2)c1 (stereo not drawn) [GSK1379746]	21	41	0	0	0	17	10	19	48	0	0	0	11	0	0	0	0	0	0	8
CC(C)c1ccc(O)cc1Nc1ccnc2ccc(C(F)(F)F)cc12 [GW482059]	45	1	19	0	0	0	0	7	0	0	16	0	36	0	0	0	0	0	0	0
CCCCc1nn2ncccc2c1-c1ccnc(NC2CC2)n1 [GW684374]	35	0	0	0	0	0	36	0	75	0	0	0	18	0	0	0	0	0	0	1
COc1ccc(CSc2nnc(-c3ccc4nccn4c3)o2)cc1C(F)(F)F	0	0	6	9	0	2	0	43	0	10	26	28	3	33	0	42	16	11	20	21
CS(=O)(=O)CCNCc1nc(-c2ccc3ncnc(Nc4ccc(OCc5ccccc5)c(Cl)c4)c3c2)cs1.Cl [GW582764]	0	25	14	0	0	47	52	10	56	0	2	0	0	0	0	0	0	0	0	6
COc1ccc(Nc2nccc(NCCNC(=O)Nc3cc(C)ccc3C)n2)cc1 [GSK1379899]	0	0	0	0	0	0	18	6	39	0	0	2	30	0	0	0	0	0	10	0
Cn1cnc2c(N)ncnc21 [SKF-97623]	10	44	5	0	0	30	0	14	33	0	0	0	0	0	0	0	0	0	0	9
COC(=O)C(Cc1ccccc1)NC(=O)NC1CCN(c2ccnc(Nc3ccc(F)cc3)n2)C1 (stereo not drawn) [GSK1379714]	7	22	0	0	0	45	35	30	36	0	0	0	41	0	6	0	0	12	1	20
CCn1c(-c2c(N)noc2C)nc2cnccc21 [SB-737856]	0	0	0	0	0	0	0	19	6	0	0	0	29	0	0	0	0	0	0	0
O=C(Nc1n[nH]c2nc(-c3ccco3)c(Br)cc12)C1CCN(Cc2ccccc2)C1.O=C(O)[C@H](O)[C@@H](O)C(=O)O (stereo not drawn) [SB-742034]	14	7	9	5	28	0	0	0	0	10	15	8	0	41	3	24	5	22	35	1
COc1cccc(NC(=O)Nc2ccc(C)c(-c3ccc(C(=O)Nc4ccncc4)cc3)c2)c1 [GSK1398474]	0	0	15	0	22	0	0	0	0	17	0	0	0	14	0	0	0	6	15	0
CNC(=O)c1ccc(C)c(-n2c(C)cc(OCc3ccc(F)cc3F)c(Br)c2=O)c1	0	40	0	0	0	0	1	0	0	0	74	0	0	19	0	0	0	0	7	35
CCn1c(-c2ccccc2)nc2cnccc21 [SB-733416]	0	40	0	0	0	5	21	0	13	0	3	30	0	0	0	0	0	0	8	22
